Source: ChEMBL document CHEMBL3433997, “St. Jude Leishmania screening dataset” (2016)

Columns and labels:
Type in all cases: functional
[1] = target: Solute carrier family 2, facilitated glucose transporter member 1 (Homo sapiens) (UniProt P11166); assay: ST_JUDE_LEISH: Cytotoxicity at 2uM final concentration against transgenic Leishmania Mexicana promastigotes LmGLUT1 that are glucose transport deficient and complemented with the human glucose transporter GLUT1. Activity is measured by DNA content using SYBR green in vitro
Chain of Solute carrier family 2, facilitated glucose transporter member 1 (Homo sapiens) (P11166 whole entry): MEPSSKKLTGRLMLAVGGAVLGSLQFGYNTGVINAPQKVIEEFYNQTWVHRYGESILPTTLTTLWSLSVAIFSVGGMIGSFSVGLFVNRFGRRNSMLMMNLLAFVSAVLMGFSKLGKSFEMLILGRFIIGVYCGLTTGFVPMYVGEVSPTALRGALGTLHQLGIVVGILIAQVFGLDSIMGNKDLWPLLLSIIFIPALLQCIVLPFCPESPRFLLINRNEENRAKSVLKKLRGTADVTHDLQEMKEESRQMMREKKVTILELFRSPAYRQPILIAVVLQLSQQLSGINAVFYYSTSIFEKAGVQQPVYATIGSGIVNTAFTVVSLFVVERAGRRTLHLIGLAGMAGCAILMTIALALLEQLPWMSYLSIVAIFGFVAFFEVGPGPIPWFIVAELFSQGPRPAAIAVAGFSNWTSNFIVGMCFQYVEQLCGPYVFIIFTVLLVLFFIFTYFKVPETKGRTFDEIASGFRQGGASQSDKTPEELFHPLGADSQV

[2] = target: Hexose transporter 1 (Plasmodium falciparum) (UniProt O97467); assay: ST_JUDE_LEISH: Cytotoxicity at 2uM final concentration against transgenic Leishmania Mexicana promastigotes LmPfHT that are glucose transport deficient and complemented with the Plasmodium falciparum hexose transporter. Activity is measured by DNA content using SYBR green in vitro
[3] = target: Glucose transporter (Leishmania mexicana) (UniProt O61059); assay: ST_JUDE_LEISH: Cytotoxicity at 2uM final concentration against transgenic Leishmania Mexicana promastigotes LmGT2 that are glucose transport deficient and complemented with the L. Mexicana glucose transporter 2. Activity is measured by DNA content using SYBR green in vitro

Row | SMILES | inhibition [1] | inhibition [2] | inhibition [3]
1 | O=c1cc(NCCCNCc2sc(Br)nc2Br)[nH]c2ccccc12 | 3.62% | 4.14% | 4.34%
2 | CS(=O)(=O)NCCCNCc1cccc(-c2csc(-c3nc4ccccc4[nH]3)c2)c1 | -0.84% | -0.51% | -0.84%
3 | O=C(Nc1ccc(Oc2ccccc2)cc1)N1CCC(CCN2CCC(c3c[nH]c4ccccc34)CC2)CC1 | 4.42% | 2.98% | 5.21%
4 | CN1CCN(Cc2cccc(-c3ccc4c(Nc5ccc(Oc6ccccc6)cc5)ccnc4c3)c2)CC1 | 12.9% | 17% | 18.6%
5 | CCn1c(CN2CCN(Cc3ccccc3)CC2)nc2cc(NC(=O)c3cccs3)ccc21 | 1.2% | 1.22% | -1.93%
6 | N=C(N)NCCCCN(Cc1ccccc1)c1ccccc1 | 3.52% | 3.53% | 3.86%
7 | COc1cccc(-c2cnc(-c3ccncc3)nc2C2CCN(Cc3ccc(NC(C)=O)cc3)CC2)c1 | 3.49% | 4.22% | 1.53%
8 | O=C(/C=C/c1ccc(C(F)(F)F)cc1)NCCCCCN1CCCN(C(=O)Nc2ccc(Cl)c(C(F)(F)F)c2)CC1 | -0.16% | 0.4% | 0.66%
9 | O=C(Nc1ccc(Cl)cc1)Nc1ccc2nonc2c1 | 0.79% | 1.43% | 0.9%
10 | COc1ccc(-c2ccc(CNC(=O)c3cccc(C#N)c3)c(F)c2)cc1CN1CCCN(C)CC1 | 0.77% | -4.93% | 0.55%
11 | Cc1ccc(O)c(C(=O)c2cc(C(=O)Nc3ccccc3C)c(=O)n(-c3ccccc3C)c2)c1 | 4.62% | 3.71% | 1.81%
12 | CC1CN(c2cnn(C/C=C/c3ccc(NC(=O)c4ccc([N+](=O)[O-])cc4)cc3)c(=O)c2Cl)CC(C)N1 (stereo unspecified) | -0.1% | 1.74% | 0.18%
